Test results from ChEMBL document CHEMBL1961873, “Compounds: GSK PKIS; Assays: Nanosyn kinase panel” (2012).

Experiments:
[1] = test system: Proto-oncogene tyrosine-protein kinase receptor Ret (Homo sapiens), P07949 [Y791F]; settings: at 1 µM
[2] = biological target: Macrophage-stimulating protein receptor (Homo sapiens) (UniProt Q04912); settings: at 0.1 µM
[3] = biological target: Macrophage-stimulating protein receptor (Homo sapiens) (UniProt Q04912); settings: at 1 µM
[4] = biological target: Proto-oncogene tyrosine-protein kinase ROS (Homo sapiens) (UniProt P08922); settings: at 0.1 µM
[5] = biological target: Proto-oncogene tyrosine-protein kinase ROS (Homo sapiens) (UniProt P08922); settings: at 1 µM
[6] = biological target: Proto-oncogene tyrosine-protein kinase Src (Homo sapiens) (UniProt P12931); settings: at 0.1 µM
[7] = biological target: Proto-oncogene tyrosine-protein kinase Src (Homo sapiens) (UniProt P12931); settings: at 1 µM
[8] = biological target: Tyrosine-protein kinase Srms (Homo sapiens) (UniProt Q9H3Y6); settings: at 0.1 µM
[9] = biological target: Tyrosine-protein kinase Srms (Homo sapiens) (UniProt Q9H3Y6); settings: at 1 µM
[10] = biological target: Tyrosine-protein kinase SYK (Homo sapiens) (UniProt P43405); settings: at 0.1 µM;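 also: reported percentages are mean inhibition values for SYK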

Tyrosine-protein kinase Srms (Homo sapiens), sequence (Q9H3Y6 whole entry): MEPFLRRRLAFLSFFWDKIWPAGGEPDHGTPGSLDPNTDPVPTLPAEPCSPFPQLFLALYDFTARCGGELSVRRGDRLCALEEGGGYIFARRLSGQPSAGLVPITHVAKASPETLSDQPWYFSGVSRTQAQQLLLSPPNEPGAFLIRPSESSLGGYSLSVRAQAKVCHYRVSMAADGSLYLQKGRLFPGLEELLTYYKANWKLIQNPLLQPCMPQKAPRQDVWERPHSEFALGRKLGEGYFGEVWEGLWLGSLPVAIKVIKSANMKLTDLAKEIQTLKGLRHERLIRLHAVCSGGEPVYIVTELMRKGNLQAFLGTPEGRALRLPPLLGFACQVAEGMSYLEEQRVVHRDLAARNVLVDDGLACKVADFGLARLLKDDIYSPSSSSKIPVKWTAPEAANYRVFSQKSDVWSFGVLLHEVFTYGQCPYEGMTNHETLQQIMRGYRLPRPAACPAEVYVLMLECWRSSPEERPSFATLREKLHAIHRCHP
Macrophage-stimulating protein receptor (Homo sapiens), sequence (Q04912 25-304 limits assumed): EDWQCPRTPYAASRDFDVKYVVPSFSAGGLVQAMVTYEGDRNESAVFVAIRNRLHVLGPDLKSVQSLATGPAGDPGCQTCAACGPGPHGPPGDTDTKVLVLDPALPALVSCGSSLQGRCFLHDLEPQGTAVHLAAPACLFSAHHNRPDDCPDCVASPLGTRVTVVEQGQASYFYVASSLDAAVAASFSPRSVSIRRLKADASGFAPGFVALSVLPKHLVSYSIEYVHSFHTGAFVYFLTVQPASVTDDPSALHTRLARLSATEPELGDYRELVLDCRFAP
Macrophage-stimulating protein receptor (Homo sapiens), sequence (Q04912 310-1400 limits assumed): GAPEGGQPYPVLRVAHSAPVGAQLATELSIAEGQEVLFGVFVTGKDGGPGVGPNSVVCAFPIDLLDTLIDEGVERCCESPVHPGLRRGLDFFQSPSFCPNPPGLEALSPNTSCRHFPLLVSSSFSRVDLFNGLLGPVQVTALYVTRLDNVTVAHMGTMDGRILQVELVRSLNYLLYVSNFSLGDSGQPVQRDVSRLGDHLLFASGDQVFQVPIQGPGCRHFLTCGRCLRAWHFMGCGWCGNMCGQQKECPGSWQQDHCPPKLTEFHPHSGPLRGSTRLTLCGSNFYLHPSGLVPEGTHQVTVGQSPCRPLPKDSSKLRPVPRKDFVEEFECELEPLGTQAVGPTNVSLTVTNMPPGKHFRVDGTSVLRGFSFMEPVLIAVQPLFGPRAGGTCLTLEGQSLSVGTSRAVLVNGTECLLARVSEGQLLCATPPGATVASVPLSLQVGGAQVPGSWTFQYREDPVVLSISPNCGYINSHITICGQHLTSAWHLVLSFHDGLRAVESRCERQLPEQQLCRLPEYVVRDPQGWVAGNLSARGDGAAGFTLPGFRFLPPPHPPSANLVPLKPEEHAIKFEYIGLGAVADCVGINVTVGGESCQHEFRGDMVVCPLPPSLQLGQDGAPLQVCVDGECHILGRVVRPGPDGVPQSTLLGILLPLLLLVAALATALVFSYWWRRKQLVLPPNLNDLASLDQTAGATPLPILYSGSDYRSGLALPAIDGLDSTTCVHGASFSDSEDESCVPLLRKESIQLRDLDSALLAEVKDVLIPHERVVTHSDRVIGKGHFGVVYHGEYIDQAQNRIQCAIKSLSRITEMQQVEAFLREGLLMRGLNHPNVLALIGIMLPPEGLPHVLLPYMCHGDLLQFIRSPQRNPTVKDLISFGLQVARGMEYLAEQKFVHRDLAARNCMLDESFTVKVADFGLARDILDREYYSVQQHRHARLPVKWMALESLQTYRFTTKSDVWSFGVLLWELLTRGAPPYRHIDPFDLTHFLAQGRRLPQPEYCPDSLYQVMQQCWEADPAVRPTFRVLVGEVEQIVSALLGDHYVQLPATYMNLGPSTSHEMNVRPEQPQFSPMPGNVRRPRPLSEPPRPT
Proto-oncogene tyrosine-protein kinase Src (Homo sapiens), sequence (P12931 2-536 limits assumed): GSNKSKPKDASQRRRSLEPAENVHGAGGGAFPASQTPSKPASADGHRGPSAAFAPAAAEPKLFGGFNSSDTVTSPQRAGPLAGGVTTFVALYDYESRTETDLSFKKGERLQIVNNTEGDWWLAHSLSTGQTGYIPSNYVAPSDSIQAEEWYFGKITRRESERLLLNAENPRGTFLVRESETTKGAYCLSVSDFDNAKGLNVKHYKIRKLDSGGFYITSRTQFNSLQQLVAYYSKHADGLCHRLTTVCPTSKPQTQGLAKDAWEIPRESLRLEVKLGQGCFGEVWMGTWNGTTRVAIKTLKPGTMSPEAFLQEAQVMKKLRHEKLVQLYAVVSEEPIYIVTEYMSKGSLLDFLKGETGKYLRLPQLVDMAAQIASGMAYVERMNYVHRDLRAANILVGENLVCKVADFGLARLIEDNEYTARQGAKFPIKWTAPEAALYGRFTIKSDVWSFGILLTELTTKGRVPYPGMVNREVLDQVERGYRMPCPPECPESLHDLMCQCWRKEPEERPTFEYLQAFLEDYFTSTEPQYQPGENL
Proto-oncogene tyrosine-protein kinase ROS (Homo sapiens), sequence (P08922 whole entry): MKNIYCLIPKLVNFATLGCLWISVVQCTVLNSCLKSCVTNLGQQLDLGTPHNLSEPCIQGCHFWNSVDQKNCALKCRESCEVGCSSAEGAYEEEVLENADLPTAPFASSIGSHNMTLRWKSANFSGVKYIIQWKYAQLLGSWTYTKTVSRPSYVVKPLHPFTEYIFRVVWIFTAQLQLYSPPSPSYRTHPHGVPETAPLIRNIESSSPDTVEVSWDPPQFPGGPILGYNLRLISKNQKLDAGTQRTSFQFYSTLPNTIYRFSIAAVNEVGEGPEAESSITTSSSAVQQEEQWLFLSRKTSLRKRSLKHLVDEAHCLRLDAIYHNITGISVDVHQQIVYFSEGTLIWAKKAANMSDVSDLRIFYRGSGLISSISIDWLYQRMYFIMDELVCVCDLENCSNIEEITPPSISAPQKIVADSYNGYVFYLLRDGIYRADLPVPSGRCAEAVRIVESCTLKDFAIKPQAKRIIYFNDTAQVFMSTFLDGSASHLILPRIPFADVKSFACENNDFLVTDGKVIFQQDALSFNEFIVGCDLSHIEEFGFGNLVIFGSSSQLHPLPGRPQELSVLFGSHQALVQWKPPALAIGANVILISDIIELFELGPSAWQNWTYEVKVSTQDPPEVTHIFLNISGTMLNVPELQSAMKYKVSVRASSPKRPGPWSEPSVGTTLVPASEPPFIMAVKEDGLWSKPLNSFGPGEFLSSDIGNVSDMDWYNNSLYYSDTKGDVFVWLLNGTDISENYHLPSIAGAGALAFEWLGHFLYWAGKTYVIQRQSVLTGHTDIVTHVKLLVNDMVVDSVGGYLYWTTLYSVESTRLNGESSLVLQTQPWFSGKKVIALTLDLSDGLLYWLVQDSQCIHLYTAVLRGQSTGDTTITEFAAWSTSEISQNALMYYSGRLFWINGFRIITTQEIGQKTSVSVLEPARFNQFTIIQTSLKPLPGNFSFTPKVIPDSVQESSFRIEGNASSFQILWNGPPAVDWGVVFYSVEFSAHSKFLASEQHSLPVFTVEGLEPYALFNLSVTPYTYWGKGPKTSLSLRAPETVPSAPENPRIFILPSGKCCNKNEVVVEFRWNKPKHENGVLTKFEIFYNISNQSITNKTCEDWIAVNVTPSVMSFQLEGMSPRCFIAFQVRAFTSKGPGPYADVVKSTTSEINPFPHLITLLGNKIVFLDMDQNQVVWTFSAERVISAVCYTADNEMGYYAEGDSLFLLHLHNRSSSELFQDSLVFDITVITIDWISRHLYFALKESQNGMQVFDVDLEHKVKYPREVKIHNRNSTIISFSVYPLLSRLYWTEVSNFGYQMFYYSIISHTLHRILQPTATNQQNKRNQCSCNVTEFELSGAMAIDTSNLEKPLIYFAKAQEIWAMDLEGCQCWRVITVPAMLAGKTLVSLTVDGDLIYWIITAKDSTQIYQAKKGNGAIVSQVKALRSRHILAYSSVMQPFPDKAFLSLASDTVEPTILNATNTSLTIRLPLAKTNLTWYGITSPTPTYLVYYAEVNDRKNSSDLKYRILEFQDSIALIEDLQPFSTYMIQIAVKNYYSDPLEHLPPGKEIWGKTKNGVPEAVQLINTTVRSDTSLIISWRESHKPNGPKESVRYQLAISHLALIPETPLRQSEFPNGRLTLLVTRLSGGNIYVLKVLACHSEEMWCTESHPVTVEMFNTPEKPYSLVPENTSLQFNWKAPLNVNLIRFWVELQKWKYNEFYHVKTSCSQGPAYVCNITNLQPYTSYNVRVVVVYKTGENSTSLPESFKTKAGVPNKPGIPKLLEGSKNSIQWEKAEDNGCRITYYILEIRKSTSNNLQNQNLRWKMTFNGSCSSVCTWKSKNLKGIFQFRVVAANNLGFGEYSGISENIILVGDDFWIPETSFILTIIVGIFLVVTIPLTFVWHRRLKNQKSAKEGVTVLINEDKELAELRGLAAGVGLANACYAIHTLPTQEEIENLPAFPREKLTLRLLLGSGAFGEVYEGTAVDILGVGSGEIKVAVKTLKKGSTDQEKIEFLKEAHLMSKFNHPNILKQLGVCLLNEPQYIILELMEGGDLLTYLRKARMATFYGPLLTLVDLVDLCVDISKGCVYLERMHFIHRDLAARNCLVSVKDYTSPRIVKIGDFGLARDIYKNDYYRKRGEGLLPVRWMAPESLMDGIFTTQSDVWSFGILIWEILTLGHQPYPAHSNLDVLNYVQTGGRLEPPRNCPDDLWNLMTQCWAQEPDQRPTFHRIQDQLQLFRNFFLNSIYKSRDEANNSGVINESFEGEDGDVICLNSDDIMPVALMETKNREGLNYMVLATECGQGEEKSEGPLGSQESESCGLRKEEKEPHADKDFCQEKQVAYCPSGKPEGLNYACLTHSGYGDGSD

Compound	inhibition [1] [%]	inhibition [2] [%]	inhibition [3] [%]	inhibition [4] [%]	inhibition [5] [%]	inhibition [6] [%]	inhibition [7] [%]	inhibition [8] [%]	inhibition [9] [%]	inhibition [10] [%]
Cc1cc(Cl)cc2c1NC(=O)C2=NNc1ccc(S(N)(=O)=O)cc1	11	0.92	0.34	2.22	3.14	5.04	5.85	-1.17	-2.07	-4.26
CS(=O)(=O)CCNCc1nc(-c2ccc3ncnc(Nc4ccc(OCc5cccc(C(F)(F)F)c5)cc4)c3c2)cs1	5.88	4.48	2.59	4.03	4.18	6.29	7.64	-0.76	-3.56	0.35
Nc1nccc(-c2c(-c3ccc(F)cc3)ncn2CCCN2CCOCC2)n1	24.9	-1.76	2.17	5.06	5.81	-0.33	8.77	-1.41	1.12	-6.28
O=C(Nc1ccc(Oc2ccc3[nH]c(NC(=O)c4ccco4)nc3c2)cc1)Nc1cc(C(F)(F)F)ccc1F	82.3	-2.7	17.2	0.05	11.1	7.67	37	3.74	-0.11	1.01
NS(=O)(=O)c1ccc(N/N=C2\C(=O)Nc3ccc(Cl)cc32)cc1	22.3	3.12	–	4.68	4.73	-2.96	14.1	0.76	0.2	-0.57
Cc1ccc(O)cc1Nc1ccnc2ccc(S(C)(=O)=O)cc12	89.5	5.15	6.07	5.41	8.68	92.2	95.1	27.4	69	-7.79
CCn1c(-c2nonc2N)nc2c(C#CC(C)(C)O)nc(OCCNC)cc21	28.9	6.88	–	6.88	6.96	8.38	11.9	-1.55	-2.34	1.27
CS(=O)(=O)Nc1cccc(-c2ccc3c(NC(=O)C4CC4)n[nH]c3c2)c1	-0.36	-6.3	-6.45	3.6	2.79	1.2	4.09	1.35	-2.43	-1.34
Cc1ccc2c(c1)/C(=N/Nc1ccc(S(N)(=O)=O)cc1)C(=O)N2	18.2	-3.95	-1.57	2.42	4.27	0.59	6.44	-1.38	-2.68	2.17
Cc1nc(-c2ccccc2)n2nc(NCCCN3CCOCC3)ncc12	4.86	2.7	-3.01	4.45	2.41	6.46	6.81	2.65	2.27	1.44
CCS(=O)(=O)c1ccc(OC)c(Nc2ncc(-c3cccc(OC)c3)o2)c1	67.1	3.89	3.42	9.78	43.3	30.7	79.4	2.74	30.6	-0.11
Cc1cc(-c2ccccn2)cc(C)c1/C=C/c1cncc(-c2nn[nH]n2)c1	9.36	3.67	3.94	9.51	10.9	7.7	15.4	-2.18	11.8	-0.33
COc1cccc(-n2nc(C)c3c(N/N=C(\C)c4ccncc4)ncnc32)c1	5.78	-3.77	-0.1	2.71	4.49	2.45	3.26	0.84	2.72	1.37
Nc1nccc(-c2c(-c3ccc(F)cc3)nn3cc(C(F)(F)F)ccc23)n1	3.56	1.05	-2.78	4.58	2.24	1.35	1.39	0.31	-1.94	-0.75
COc1cccc(-n2ncc3c(N/N=C/c4ccc(S(C)(=O)=O)cc4)ncnc32)c1	26.7	29.4	44.3	7.29	27.2	56.5	77.4	4.95	17.8	-2.46
COc1cc2ncnc(Nc3ccc(C)c(O)c3)c2cc1OC	90.1	1.46	2.44	1.94	10.2	22.9	70.5	2.71	18.7	-4.37
NS(=O)(=O)c1cccc(-c2cc3ccncc3cc2OCc2ccccc2)c1	18	3.72	-2.44	10.8	17.1	5.87	11.2	-1.16	-2.93	-6.65
NC(=O)c1sc(-n2cnc3ccccc32)cc1OCc1ccccc1Br	15.3	9.12	9.57	7.48	10.1	7.25	12.9	-2.72	-2.44	0.26
NS(=O)(=O)c1ccc(NC=C2C(=O)Nc3ccc4ncsc4c32)cc1	72.4	10.4	56.3	17.3	36.8	14.2	61.9	-1.05	0.07	-8.02
COC(=O)c1ccc2c(c1)C(=Cc1cc(Br)c(O)c(Br)c1)C(=O)N2	21.5	1.56	3.36	6.38	9.41	8.74	19.6	30.9	75.9	0.74
O=S(=O)(CCOCc1ccc(-c2ccc3ncnc(Nc4ccc(OCc5cccc(F)c5)c(Cl)c4)c3c2)o1)c1ccccc1	7.27	3.62	1.46	2.65	3.57	0.66	0.4	-1.31	-2.52	1.93
CCOc1nccc2c1nc(-c1nonc1N)n2CC	28.7	10	5.31	5.15	11.8	–	5.71	3.59	5.69	1.77
ON=C1CCc2cc(-c3nc(C4CCNCC4)[nH]c3-c3ccncc3)ccc21	8.46	-6.87	1.8	1.07	2.47	2.03	0.66	0	-2.67	2.82
Cc1ccc(Nc2ccnc(Nc3cccc(C(N)=O)c3)n2)cc1O	88.7	0.19	13.3	17.4	61.4	78.3	90.7	10.8	41	-7.65
COc1ccc2ncnc(Nc3ccc(OCc4ccccc4)cc3)c2c1	11.5	2.03	4.46	1.06	3.14	2.84	8.82	-1.19	0.6	-3.74
Oc1cccc(-c2nc(-c3ccccc3)[nH]c2-c2ccncc2)c1	71.2	1.43	5.25	4.41	9.95	18.7	63.2	3.43	8.65	-2.15
Cc1ccc(C(=O)NC2CC2)cc1-c1ccc2[nH]ncc2c1	-0.71	-3.31	-6.03	0.92	1.49	-6.61	-7.08	-1.77	0.94	-1.71
Cc1cc(O)cc(C)c1/C=C/c1cncc(C(=O)N(C)C)c1	11.9	4.1	11	3.04	7.84	1.66	7.43	0.98	1.27	-1.67
